# High-throughput results (PubChem BioAssay)
# GLD-1 RNA inh: GLD-1-TGE RNA interaction inhibition (C. elegans). purified GLD-1 + fluorescein TGE RNA, fluorescence polarization. Q17339. inhibition, % at 5.96 µM. hit rate 0.44% among 320,000;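 active = percent inhibition above a per-plate cutoff, the plate mean of test compounds plus 3 SD, cut at about 30% in these data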;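 note: 0% = DMSO wells with GLD-1 and probe and 100% = wells lacking GLD-1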
# Target sequence (Q17339 whole entry, looked up): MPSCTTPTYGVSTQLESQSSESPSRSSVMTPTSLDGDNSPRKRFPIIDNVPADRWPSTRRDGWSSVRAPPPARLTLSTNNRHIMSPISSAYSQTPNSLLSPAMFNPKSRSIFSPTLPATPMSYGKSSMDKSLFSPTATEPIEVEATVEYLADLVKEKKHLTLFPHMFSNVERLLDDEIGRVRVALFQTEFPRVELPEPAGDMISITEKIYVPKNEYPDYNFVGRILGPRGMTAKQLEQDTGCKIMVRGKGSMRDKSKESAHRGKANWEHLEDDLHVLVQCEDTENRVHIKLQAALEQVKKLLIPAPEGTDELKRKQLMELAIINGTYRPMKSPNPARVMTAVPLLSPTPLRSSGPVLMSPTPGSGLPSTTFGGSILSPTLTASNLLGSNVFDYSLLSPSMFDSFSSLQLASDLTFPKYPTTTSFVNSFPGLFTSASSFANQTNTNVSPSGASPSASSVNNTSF
# Mcl-1 Bim block: human Bim-Mcl-1 interaction inhibition. hit rate 0.1% among 190,000. Q07820. inhibition, % at 10 µM. Bead-based flow cytometry, Bim peptide-Mcl-1 binding; in the data active = inhibition above about 40%;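 note: 0% = no compound tracer wells and 100% = peptide blocker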
# Mcl1 Bid PPI: Mcl-1/Bid interaction inhibition; Q07820; TR-FRET Mcl-1/Bid-Dy647 peptide binding, 1536-well; inhibition, % at 21.7 µM; hit rate 0.97% among 220,000; AID 1021;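 active = compounds that cut the binding signal by more than half at the single screening dose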;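 note: His-tagged Mcl-1 with europium anti-His antibody binding Bid BH3 peptide; 0% = Mcl-1 plus peptide wells and 100% = peptide-only wells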
# BCLXL inh: inhibitors of human Bcl-xL; GST-Bcl-xL / FITC-Bim BH3 peptide fluorescence polarization; hit rate 0.7% among 320,000; Q07817; inhibition, % at 10.9 µM;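 active = inhibition above the mean of all tested compounds plus 3 SD, cutoff set per campaign, cut at about 30% in these data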;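 note: 0% = DMSO wells and 100% = unlabeled Bim-BH3 peptide competitor; inhibitors lower millipolarization by displacing the labeled peptide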
# Mcl1 Noxa PPI: Mcl-1/Noxa interaction inhibition. hit rate 1.5% among 220,000. inhibition, % at 21.7 µM. Q07820. TR-FRET Mcl-1/Noxa peptide binding, 2 h;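 active = compounds that cut the protein-peptide binding signal by more than 50% relative to plate controls in a single-dose test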;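 note: His-tagged Mcl-1 with rhodamine Noxa BH3 peptide and terbium anti-His antibody; 0% = Mcl-1 plus Noxa peptide wells and 100% = peptide-only wells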
# MCL1-BIM inh: inhibitors of human MCL1 binding to BIM-BH3 peptide. GST-MCL1 / FITC-Bim-BH3 fluorescence polarization. hit rate 0.68% among 320,000. inhibition, % at 10.9 µM. Q07820;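 active = inhibition above the mean inhibition of all tested compounds plus 3 SD, set per campaign, cut at about 40% in these data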;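 note: 0% = DMSO wells and 100% = unlabeled Bim-BH3 peptide control; higher means more loss of mP so more displacement of Bim peptide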
# * hit, by the source's call; · = no result given. A selection: hits, their analogues and other compounds. The true share with any hit is near 2.3%.
SMILES,GLD-1 RNA inh,Mcl-1 Bim block,Mcl1 Bid PPI,BCLXL inh,Mcl1 Noxa PPI,MCL1-BIM inh
O=C1CCCC2=C1C(c1ccc(Br)cc1)c1c([nH]c(=S)[nH]c1=O)N2 (stereo unspecified),8,-4,-7,34*,53*,6
O=C1NC(=S)S/C1=C\C=C\c1ccc([N+](=O)[O-])o1,·,·,21,·,103*,·
CCOC(=O)c1c(C)oc2c1c1c(c3ccccc32)OCN(Cc2cccnc2)C1,·,1,9,·,71*,·
c1ccc(-c2ccc3ccccc3n2)cc1,3,·,·,-2,·,-1
CCn1c(SCC(=O)Nc2ccccc2)nc2ccccc2c1=O,1,·,·,1,·,-6
Cc1cc(C)cc(C(=O)NCC(=O)OCC(=O)N2c3ccccc3NC(=O)C2(C)C)c1,-2,16,-24,7,54*,27
CC(C)CN(C(=O)COC(=O)CNC(=O)c1ccccc1F)c1c(N)n(Cc2ccccc2)c(=O)[nH]c1=O,0,·,·,-11,·,-15
CC(NC(N)=O)C(=O)Nc1ccc(Cl)c(S(=O)(=O)Nc2ccc(Br)cc2)c1 (stereo unspecified),-2,-1,-4,1,57*,-2
CC1(C)CC(NC(=O)COc2ccc([N+](=O)[O-])cc2)CC(C)(C)N1,2,68*,-12,4,22,6
O=C(COc1ccc(/C=N/NC(=O)c2cc3ccccc3o2)cc1Cl)Nc1ccccc1,-8,-3,84*,-8,23,-2
Cc1cccc(C(=O)N[C@H](C(=O)OCc2cc(=O)n3c(n2)sc2ccccc23)C(C)C)c1,6,12,-27,0,69*,14
O=C(Nc1cccc(OCC(=O)N2CCOCC2)c1)c1ccc(C(F)(F)F)cc1,1,·,·,0,·,-1
CC(C(=O)OCC(=O)NC1CCCC1)N1C(=O)c2ccccc2C1=O (stereo unspecified),-6,·,·,·,·,·
COc1ccc(C2NC(=O)NC(O)(C(F)(F)F)C2C(=O)c2ccc(F)cc2)cc1 (stereo unspecified),7,-2,-6,5,1,4
Cc1ccc(/C=C/C(=O)Nc2sc3c(c2C#N)CCCC3)o1,3,-4,14,5,51*,6
NC(=O)CC(NC(=O)Cc1ccc(Br)cc1)c1ccc(N2CCC(N3CCCC3)CC2)c([N+](=O)[O-])c1 (stereo unspecified),-1,·,·,6,·,7
CCOc1ccc(-n2c(SCC(=O)Nc3ccc(CC)cc3)nc3n[nH]c(C)c3c2=N)cc1,7,2,59*,3,59*,0
O=c1oc2ccccc2c(Nc2ccc3ccccc3c2)c1[N+](=O)[O-],12,0,39,4,67*,4
Cc1cccc(NC(=S)NC(=O)c2oc3ccccc3c2C)n1,5,·,·,4,·,10
COc1ccc2c3c(cccc13)N(C)N=C2C,42*,18,-46,97*,87*,87*
COc1ccc(CC(=O)n2[nH]c(=O)ccc2=O)cc1OC,6,·,-7,8,75*,16
CCn1cc(C(=O)N[C@@H](CCSC)C(=O)NCCN2CCOCC2)c(=O)c2cc3c(cc21)OCO3,0,·,·,3,·,2
CNC[C@H]1Oc2ccc(NC(=O)Nc3ccccc3)cc2CC(=O)N([C@H](C)CO)C[C@H]1C,-9,·,·,·,·,·
CC(NC(=O)COC(=O)c1cc(S(=O)(=O)N2CCOCC2)ccc1F)c1ccccc1 (stereo unspecified),1,·,·,·,·,·
Cc1c(C(=O)OCC2CCCO2)[nH]c2c1C(=O)CC(c1ccco1)C2 (stereo unspecified),-6,0,9,13,70*,34
SMILES,GLD-1 RNA inh,Mcl-1 Bim block,Mcl1 Bid PPI,BCLXL inh,Mcl1 Noxa PPI,MCL1-BIM inh
COc1ccc(N=C2S/C(=C\c3ccc(OC(C)C(=O)O)c(OC)c3)C(=O)N2CCc2c[nH]c3ccccc23)cc1 (stereo unspecified),·,2,-16,·,82*,·
CCc1cccc(CC)c1NC(=S)N1CCn2cccc2C1c1cccnc1 (stereo unspecified),4,22,75*,3,17,8
CC1CCC2(CC1)NC(=O)N(CC(=O)Nc1cccc(C#N)c1)C2=O (stereo unspecified),-2,·,·,-1,·,2
COC(=O)CCC(=O)OC1(C)C(=O)C=C2C=C(C3CC3)N(Cc3ccco3)C=C2C1=O (stereo unspecified),15,·,-97,37*,30,42*
C=CCN1C(=O)/C(=C2/Sc3ccc(OC)cc3N2C)SC1=Nc1cccc(O)c1,-2,-1,54*,-10,58*,-9
CCOC(=O)CC(=O)CSc1nc2cc(C)ccc2cc1C,23,2,-7,21,20,29
O=c1c2cc(N3CCOCC3)ccc2[nH]c(=S)n1Cc1cccc(Cl)c1,3,-3,-23,7,25,29
COc1ccc(C(=O)C(C)OC(=O)COc2ccccc2)cc1 (stereo unspecified),-2,·,·,·,·,·
Cc1cccc(C)c1NC(=O)CSc1nc(COc2ccccc2)nc2ccccc12,0,10,59*,1,0,28
O=S(=O)(c1ccc(C2CCCCC2)cc1)N1CCOCC1,0,0,3,-1,4,-3
CCOC(=O)c1c(C)oc2c1c(C(c1cccnc1)N1CCOCC1)c(O)c1ccccc12 (stereo unspecified),1,-5,69*,6,101*,10
CCOC(=O)c1nc(-c2ccccc2)oc1N1CCOCC1,4,0,-30,3,20,11
Cc1ccc(/C=N/Nc2cccc3cccnc23)c(O)c1,5,-6,-37,8,19,8
Cc1cc(NC2CCCCC2)nc(-c2ccccc2O)n1,-2,-3,52*,4,28,5
CCN(CC)c1ccc(/C=N/NC(=O)Nc2ccccc2)cc1,1,-1,-34,7,29,2
Cc1ccc(-c2nc(CS(=O)(=O)CC(=O)NC3CCCCCC3)c(C)o2)cc1,-4,·,·,-1,·,-10
Cc1ccc(C2NC(=O)NC(O)(C(F)(F)F)C2C(=O)c2cccs2)o1 (stereo unspecified),1,-2,-19,0,0,7
